For 14 compounds, composite z-score and z-score results are on record in PubChem BioAssay.

The source made the active and inactive calls. Unless noted, the rule behind the calls is not given here.

The test system of assay [1] is Wnt5a (protein binding on small-molecule microarray). The experiment in a line: small molecules binding Wnt5a protein – biophysical, small-molecule microarray, 635/667 nm fluorescence, primary screen (AID 1142).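 Note: fluorescence read at 667 nm with signal to noise per printed feature.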 Conditions: 635 nm fluorescence, higher = more signal.
A short description of assay [2]: ATP-based viability of Huh7 replicon cells – cell-based, CellTiter-Glo luminescence, basal, 48 h, cytotoxicity control for HCV replication inhibitor project, primary screen (AID 1143).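 Note: Huh7 hepatoma cells carrying a hepatitis C replication reporter with no stimulus; test concentration not given here.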 Conditions: higher = more signal, called active from +8 up or from −8 down. (In general: A replicon is a self-replicating genome or part of one, used to study replication in cells.)
A short description of assay [3]: Pseudomonas biofilm growth suppression – PAO1 strain, BacTiter-Glo luminescence, LB-PBS, primary screen (AID 1144). Conditions: P. aeruginosa PAO1 biofilm, 12 h, higher = more signal.
A short description of assay [4]: basal CRE-LacZ reporter activity in PC12 – cell-based, unstimulated, primary screen (AID 1145). Conditions: no forskolin, luminescence, 4.5 h, higher = more signal, called active from +8 up or from −8 down.
Assay [5] is described as follows: forskolin-driven CRE-LacZ activity in PC12 – cell-based, CRE-LacZ reporter, forskolin-stimulated, primary screen (AID 1146).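 Note: PC12 cells with 6xCRE LacZ reporter stimulated by forskolin 10 µM; beta-galactosidase reporter signal reflecting CREB driven transcription.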 Conditions: luminescence, 4.5 h, higher = more signal, called active from +8 up or from −8 down.
Assay [6] has as its target Streptavidin (Streptomyces avidinii) (UniProt P22629). The experiment in a line: compounds binding control protein streptavidin – biophysical, small-molecule microarray, 635/667 nm fluorescence, artefact control for SMM compound annotation, primary screen (AID 1147).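 Note: signal reflects streptavidin binding to arrayed compounds as a control protein.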 Conditions: higher = more signal.
A short description of assay [7]: probe aInhba binding on compound microarray – biochemical, small-molecule microarray, 635/667 nm fluorescence, primary screen (AID 1148).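 Note: score merges 667nm spot fluorescence with signal-to-noise for antibody binding to printed compounds.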 Conditions: higher = more signal.
In assay [8] the target is Torsin-1A (Homo sapiens) (UniProt O14656). The experiment in a line: TOR1A wild-type binding on microarray – cell lysate, small-molecule microarray, lysate, 635/667 nm, primary screen (AID 1149). Conditions: COS7 hTOR1A-WT lysate, 635 nm fluorescence, higher = more signal.
Sequence of Torsin-1A (Homo sapiens) (O14656 whole entry, looked up): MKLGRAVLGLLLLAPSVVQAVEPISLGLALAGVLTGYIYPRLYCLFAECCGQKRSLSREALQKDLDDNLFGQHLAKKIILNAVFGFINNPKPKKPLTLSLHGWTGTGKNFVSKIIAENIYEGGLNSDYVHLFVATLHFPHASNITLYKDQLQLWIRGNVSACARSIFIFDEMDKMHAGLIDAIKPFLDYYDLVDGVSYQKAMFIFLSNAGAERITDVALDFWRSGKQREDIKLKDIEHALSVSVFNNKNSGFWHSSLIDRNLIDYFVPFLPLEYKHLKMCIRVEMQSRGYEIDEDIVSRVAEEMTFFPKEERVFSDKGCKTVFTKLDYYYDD
Assay [9] shares this target. The experiment in a line: torsin A mutant lysate binding on microarrays – cell lysate, small-molecule microarray, COS7 lysate, 635/667 nm fluorescence, primary screen (AID 1150).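 Note: score pools 667 nm emission and signal to noise measuring lysate protein binding.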 Conditions: COS7 hTOR1A mutant lysate, 635 nm fluorescence, higher = more signal.
Assay [10] deals with Sonic hedgehog protein (Shh). The experiment in a line: Sonic hedgehog microarray binding compounds – biochemical, small-molecule microarray, 635/667 nm fluorescence, primary screen (AID 1151).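 Note: Shh protein binding to compounds spotted on small-molecule microarray slides; score combines spot fluorescence intensity with signal-to-noise across triplicate slides.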 Conditions: 635 nm fluorescence, higher = more signal.

Sequence of Streptavidin (Streptomyces avidinii) (P22629 whole entry, looked up): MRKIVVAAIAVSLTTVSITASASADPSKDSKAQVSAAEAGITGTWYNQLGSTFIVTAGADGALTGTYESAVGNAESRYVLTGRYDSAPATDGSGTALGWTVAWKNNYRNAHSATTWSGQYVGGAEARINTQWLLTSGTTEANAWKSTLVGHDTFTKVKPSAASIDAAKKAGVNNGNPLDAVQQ

In the case of `CC(C)C(=C=CC[C@H](O)c1cccc(OCCO)c1)CCO`, the composite z-score in [1] was 0.299; in assay [6], -0.669; in assay [7], -0.224; in the assay with Torsin-1A (Homo sapiens) [8] it was -0.513; with Torsin-1A (Homo sapiens) [9], 0.15; in [10] it was 0.688. Further, the z-score in [2] is -1.25 (inactive); in assay [3], -0.461 (inactive); in [4], 6.6 (inactive); in [5], -0.253 (inactive).

For `CCOC(=O)C1=CC[C@@H](c2ccccc2)N(S(=O)(=O)c2ccc(C)cc2)[C@H]1c1cccc(OC)c1`, the composite z-score in assay [1] is -0.134; in assay [6], 0.717; in [7], 0.135; with Torsin-1A (Homo sapiens) [8], 0.4; in the assay with Torsin-1A (Homo sapiens) [9], 0.314; in assay [10] it was -0.176. The z-score was -2.97 (inactive) in assay [2], 0.966 (inactive) in assay [3], -0.424 (inactive) in assay [4] and 0.576 (inactive) in [5].

On to `[N-]=[N+]=NCc1ccccc1[C@@H]1OC(c2ccc(OCCCO)cc2)=N[C@]1(Cc1ccccc1)C(=O)NCCN1CCOCC1`, for which the composite z-score came out at 0.629 in assay [1]; 0.686 in assay [6]; 0.386 in [7]; 0.0739 with Torsin-1A (Homo sapiens) [8]; 0.818 with Torsin-1A (Homo sapiens) [9]; 0.0392 in assay [10]. The z-score was -2.31 (inactive) in [2], 0.0636 (inactive) in [3], 2.76 (inactive) in assay [4] and -0.808 (inactive) in [5].

Consider `COC(=O)[C@@]1(Cc2ccc(F)cc2)[C@H]2c3cc(C(=O)N4CCCC4)n(C)c3C[C@H]2CN1C(=O)c1ccccc1`, for which the composite z-score in assay [1] was 0.926; in assay [6], 1.18; in assay [7], 0.757; with Torsin-1A (Homo sapiens) [8], 0.492; with Torsin-1A (Homo sapiens) [9], 1.34; in [10] it was -0.928. Moreover, the z-score in [2] was -1.4 (inactive); in [3], -0.666 (inactive); in [4] it was 0.58 (inactive); in assay [5] it was 0.736 (inactive).

As for `C=CCNC(=O)[C@H]1[C@@H]2C(=O)O[C@@H](c3ccccc3)[C@@H](c3ccccc3)N2[C@@H](c2ccc(OCCO)cc2)[C@]12C(=O)N(C(=O)OCCOC)c1ccc(C#Cc3ccc(OC)cc3)cc12`, the composite z-score in [1] came to 0.209; in [6] it was 0.51; in assay [7], 0.152; in the assay with Torsin-1A (Homo sapiens) [8], 0.563; with Torsin-1A (Homo sapiens) [9], 0.86; in assay [10] it was 1.72. For the same compound, the z-score in [2] is -5.38 (inactive); in assay [3], 0.054 (inactive); in assay [4], -1.43 (inactive); in [5], -0.857 (inactive).

For `CC(=O)NCCCC[C@@H]1NC(=O)[C@@H]2C[C@H](C(=O)NCCCCCCN)[C@H](c3cccc(OCCO)c3)N2C1=O`, the composite z-score was -0.147 in assay [1]; 0.932 in assay [6]; -0.128 in assay [7]; 0.475 with Torsin-1A (Homo sapiens) [8]; 0.464 with Torsin-1A (Homo sapiens) [9]; -0.601 in assay [10]. The z-score in assay [2] was -0.0107 (inactive); in assay [3], 0.615 (inactive); in assay [4], -0.13 (inactive); in assay [5], -0.556 (inactive).

On to `CC(C)[C@H]1NC(=O)[C@@]23C(=O)N[C@@H](Cc4ccccc4)C2[C@H](C)[C@@]2(C)O[C@H]2C3/C=C/C/C=C\CNC(=O)[C@H](Cc2ccccc2)NC1=O` (stereo not given in full), for which the composite z-score in assay [1] was determined as 0.566; in assay [6], 0.852; in assay [7], 0.0528; with Torsin-1A (Homo sapiens) [8], 1.3; in the assay with Torsin-1A (Homo sapiens) [9], 0.629; in assay [10] it was 1.96. The z-score in assay [2] is -2.56 (inactive); in assay [3], 1.12 (inactive); in assay [4], 1.57 (inactive); in [5], -0.513 (inactive).

Regarding `CCOC(=O)C[C@H]1[C@H](OC(=O)c2ccccc2-c2ccccc2)[C@@H](NC(=O)c2ccccc2)c2cc(OCCCO)ccc2N1C(=O)c1ccccc1`, the composite z-score is 0.309 in assay [1]; 0.19 in assay [6]; -0.157 in assay [7]; 0.0802 with Torsin-1A (Homo sapiens) [8]; 0.261 with Torsin-1A (Homo sapiens) [9]; 0.259 in [10]. The z-score in assay [2] was -0.208 (inactive); in assay [3] it was 0.867 (inactive); in assay [4] it was 2.38 (inactive); in assay [5], 0.908 (inactive).

As for `[N-]=[N+]=Nc1ccccc1[C@@H]1OC(c2ccc(OCCCO)cc2)=N[C@]1(Cc1ccccc1)C(=O)NCc1ccccc1`, the composite z-score in assay [1] came out at 0.792; in [6], 1.45; in assay [7] it was 0.38; in the assay with Torsin-1A (Homo sapiens) [8], 0.662; in the assay with Torsin-1A (Homo sapiens) [9], 1.09; in [10] it was 0.263. For the same compound, the z-score is -3.97 (inactive) in [2], -0.065 (inactive) in [3], 0.143 (inactive) in assay [4] and -0.757 (inactive) in assay [5].

With `NCCCCCNC(=O)[C@@H]1C[C@@H]2C(=O)N3CCC[C@H]3C(=O)N2[C@@H]1c1ccc(O)cc1`, the composite z-score amounted to 0.446 in assay [1]; 1.11 in assay [6]; 0.0706 in assay [7]; 0.778 with Torsin-1A (Homo sapiens) [8]; 1.1 with Torsin-1A (Homo sapiens) [9]; 0.468 in assay [10]. Also, the z-score in [2] is -0.406 (inactive); in assay [3], -0.113 (inactive); in assay [4], 0.143 (inactive); in [5], -0.707 (inactive).

`CCc1cccc(NC(=O)O[C@H]2[C@H](OC(=O)Nc3ccccc3)[C@H](OC(=O)Nc3ccccc3)[C@@H](OC)O[C@@H]2CO)c1`: the composite z-score in [1] is 0.428; in assay [6], 1.03; in assay [7], 0.212; in the assay with Torsin-1A (Homo sapiens) [8], -0.417; in the assay with Torsin-1A (Homo sapiens) [9] it was 0.778; in assay [10], 0.0653. The z-score in assay [2] is -6.02 (inactive); in [3] it was -0.0223 (inactive); in assay [4], 1.03 (inactive); in assay [5], -1.2 (inactive).

Take `COC(=O)[C@@]1(Cc2ccc(F)cc2)[C@H]2c3cc(C(=O)N(C)C)n(Cc4c(CO)[nH]cc(C)c4=O)c3C[C@H]2CN1C(=O)c1ccccc1`: the composite z-score in assay [1] was 0.39; in [6], -0.0278; in assay [7], 0.0212; with Torsin-1A (Homo sapiens) [8], 0.475; with Torsin-1A (Homo sapiens) [9], -0.134; in [10], -0.462. Besides, the z-score in assay [2] is -0.401 (inactive); in assay [3], -0.00694 (inactive); in assay [4], 0.39 (inactive); in assay [5], 1.15 (inactive).

For the compound `O=C1C2C=CC(C(O)C=Cc3ccc([N+](=O)[O-])cc3)N(Nc3ccccc3)C2C(=O)N1c1ccccc1` (stereo not given), the composite z-score is 0.264 in [1]; 1.53 in assay [6]; 0.117 in [7]; -0.283 with Torsin-1A (Homo sapiens) [8]; 0.0565 with Torsin-1A (Homo sapiens) [9]; 0.0063 in assay [10]. In addition, the z-score in [2] was -0.132 (inactive); in [3] it was -0.633 (inactive); in assay [4], -0.143 (inactive); in assay [5], -0.148 (inactive).

For `CN1C(=O)C2C=CC(C(O)c3ccc(F)cc3)N(NC(=O)OC(C)(C)C)C2C1=O` (stereo not given), the composite z-score was 0.155 in assay [1]; 1.43 in assay [6]; 0.0705 in assay [7]; 0.0284 with Torsin-1A (Homo sapiens) [8]; -0.0455 with Torsin-1A (Homo sapiens) [9]; -0.761 in [10]. Further, the z-score was -0.134 (inactive) in assay [2], 0.193 (inactive) in [3], 0.436 (inactive) in assay [4] and 0.84 (inactive) in assay [5].
